Results taken from PubChem BioAssay (EPA / NIEHS).
Results filed as inconclusive are left out. The source made the active and inactive calls. The calls were made as follows: active = hit-call score of the fitted dose curve at least 0.9, where 1 is the maximum; inconclusive = response in the unintended direction; inactive = score below 0.9.

target: Ratio of Nucleoli Translocation and Cytoplasm, AR (gene 367) (UniProt P10275); assay: UPITT_HCI_U2OS_AR_TIF2_Nucleoli_Cytoplasm_Ratio_Antagonist: University of Pittsburgh U2OS Androgen Receptor-Transcriptional Intermediary Factor 2 (AR-TIF2) Antagonism High Content Imaging Assay for Ratio of Nucleoli Translocation and Cytoplasm (AID 2283999);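 also: antagonists lower the DHT-driven ratio of nucleolar to cytoplasmic red signal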
Sequence (P10275 whole entry, looked up, the tested form may be a part): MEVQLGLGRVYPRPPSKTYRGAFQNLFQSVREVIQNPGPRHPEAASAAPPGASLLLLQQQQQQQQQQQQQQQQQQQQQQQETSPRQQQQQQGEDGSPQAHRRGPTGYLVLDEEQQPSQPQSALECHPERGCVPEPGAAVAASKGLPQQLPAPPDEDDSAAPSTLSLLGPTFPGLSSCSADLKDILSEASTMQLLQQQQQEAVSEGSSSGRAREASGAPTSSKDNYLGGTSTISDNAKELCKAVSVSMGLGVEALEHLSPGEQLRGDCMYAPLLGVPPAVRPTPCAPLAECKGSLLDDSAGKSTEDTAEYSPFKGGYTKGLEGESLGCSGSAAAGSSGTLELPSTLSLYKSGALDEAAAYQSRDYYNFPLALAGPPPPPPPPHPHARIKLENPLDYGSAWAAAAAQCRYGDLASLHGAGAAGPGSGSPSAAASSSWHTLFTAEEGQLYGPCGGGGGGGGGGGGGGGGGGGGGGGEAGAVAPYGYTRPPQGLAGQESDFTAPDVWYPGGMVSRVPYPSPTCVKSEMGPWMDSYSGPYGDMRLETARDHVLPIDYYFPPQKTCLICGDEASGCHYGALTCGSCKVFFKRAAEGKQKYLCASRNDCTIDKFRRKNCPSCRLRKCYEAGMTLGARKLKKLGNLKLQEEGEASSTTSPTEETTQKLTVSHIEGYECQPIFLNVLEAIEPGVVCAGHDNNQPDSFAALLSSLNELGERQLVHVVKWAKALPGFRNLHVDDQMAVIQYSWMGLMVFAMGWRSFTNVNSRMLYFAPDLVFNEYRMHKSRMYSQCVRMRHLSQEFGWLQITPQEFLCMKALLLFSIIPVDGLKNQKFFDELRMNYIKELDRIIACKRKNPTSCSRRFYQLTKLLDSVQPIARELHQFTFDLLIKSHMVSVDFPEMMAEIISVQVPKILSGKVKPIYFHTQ
Description: UPITT_AR_TIF2_PPIB is a cell-based, high-content imaging assay that uses U2OS, a human osteosarcoma cell line, expressing a human androgen receptor fused to red fluorescent protein and the coactivator TIF2 fused to green fluorescent protein. UPITT_HCI_U2OS_AR_TIF2_Nucleoli_Cytoplasm_Ratio_Antagonist is one of four assay components measured from the UPITT_AR_TIF2_PPIB assay. It is designed to make measurements of the ratio of red fluorescence localized in the nucleolar region of the cell nucleus to red fluorescence localized in the cytoplasm as detected with high-content fluorescent imaging.Data from the assay component UPITT_HCI_U2OS_AR_TIF2_Nucleoli_Cytoplasm_Ratio_Antagonist was analyzed into 1 assay endpoint. This assay endpoint, UPITT_HCI_U2OS_AR_TIF2_Nucleoli_Cytoplasm_Ratio_Antagonist, was analyzed in the positive analysis fitting direction relative to DHT as the baseline of activity. Using a type of binding reporter, measures of receptor for loss-of-signal activity can be used to understand the binding at the pathway-level as it relates to the gene AR.
Daughter plates containing 2 uL of 10 mM compounds in DMSO were prepared and replicated from the 384-well Library of Pharmacologically Active Compounds (LOPAC) master plates using the Bravo outfitted with a 384-well transfer head. Aluminum adhesive plate seals were applied with an Abgene Seal-IT 100 (Rochester, NY) plate sealer, and the plates were stored at -20 C in a Matrical MatriMinistore (Spokane, WA) automated compound storage and retrieval system. For screening, LOPAC daughter plates were withdrawn from -20C storage, thawed to ambient temperature, centrifuged 1-2 min at 50 g, and the plate seals were removed before the transfer of 98 uL of serum-free tissue culture medium (SFM) into wells using the BioTek Microflo liquid handler (BioTek, Winooski, VT) to generate a 200 uM intermediate stock concentration of library compounds (2.0% DMSO). The diluted compounds were mixed by repeated aspiration and dispensation using a 384-well P30 dispensing head on the Evolution P3 (EP3) liquid handling platform (PerkinElmer, Waltham, MA) and then 5 uL of diluted compounds was transferred to the wells of assay plates. In the LOPAC screen, compounds were individually tested at a final concentration of 20 uM (0.2% DMSO). After the diluted compounds had been transferred from the daughter plates to the primary HCS assay plates, aluminum adhesive plate seals were applied and the diluted daughter plates were stored frozen at -20C. To confirm active compounds identified in the primary screen, we withdrew the LOPAC daughter plates containing the 200 uM intermediate concentration of library compounds (2.0% DMSO) from -20C storage, thawed them to ambient temperature, centrifuged them for 1-2 min at 50 g, and removed the plate seals. A work list was generated to direct the Multiprobe Janus liquid handling platform (PerkinElmer) to cherry pick 75 uL from the wells of the diluted daughter plates that were flagged active in the primary screen and to reformat these into a 384-well plate hit confirmation daughter plate. Five microliters of primary HCS active compounds was then transferred into triplicate wells of assay plates using a 384-well P30 dispensing head on the Evolution P3 (EP3) liquid handling platform (PerkinElmer). […] Daughter plates containing 2 uL of the serially diluted compounds in DMSO were prepared and replicated from the 384-well serial dilution master plates using the Bravo outfitted with a 384-well transfer head. Aluminum adhesive plate seals were applied and plates were stored at -20C. For testing in the bioassays, daughter plates were withdrawn from -20C storage, thawed to ambient temperature, centrifuged for 1-2 min at 50 g, and the plate seals were removed before the transfer of 38 uL of SFM into wells using the BioTek Microflo liquid handler (BioTek) to generate an intermediate stock concentration of library compounds ranging from 1.95 to 500 uM (5.0% DMSO). […]

Q: Which outcome does the source give for `N#Cc1nn(-c2c(Cl)cc(C(F)(F)F)cc2Cl)c(N)c1S(=O)C(F)(F)F` (configuration not stated) here?
A: inactive

Q: Which outcome does the source give for `CCON=C(CC)C1=C(O)CC(c2c(C)cc(C)cc2C)CC1=O` (configuration not stated) here?
A: inactive

Q: `CO/C=C(/C(=O)OC)c1ccccc1Oc1cc(Oc2ccccc2C#N)ncn1` was tested. Which outcome did it give?
A: inactive

Q: How did the AC50 turn out when `CN(C)C(=S)SSC(=S)N(C)C` was run?
A: 9.92 µM (active)

Q: `CC(C)Oc1cc(-n2nc(C(C)(C)C)oc2=O)c(Cl)cc1Cl` was tested. Which outcome did it give?
A: inactive

Q: With `CCCC1COC(Cn2cncn2)(c2ccc(Cl)cc2Cl)O1` (configuration not stated) as the compound, how does the outcome read?
A: inactive

Q: With `O=C(Nc1ccccc1)Nc1ccnc(Cl)c1` as the compound, how does the outcome read?
A: inactive

Q: How did the AC50 turn out when `CS/C(C)=N/OC(=O)N(C)SN(C)C(=O)O/N=C(\C)SC` was run?
A: 13.8 µM (active)

Q: With `CCOC(=O)CC(SP(=S)(OC)OC)C(=O)OCC` (configuration not stated) as the compound, how does the AC50 read?
A: 69.2 µM (active)

Q: Which outcome does the source give for `Cc1cc(Cl)ccc1OCC(=O)O` here?
A: inactive

Q: `N#CC(CCc1ccc(Cl)cc1)(Cn1cncn1)c1ccccc1` (configuration not stated) was tested. Which outcome did it give?
A: inactive

Q: With `Cc1ccc(-c2c(Cl)nc(C#N)n2S(=O)(=O)N(C)C)cc1` as the compound, how does the outcome read?
A: inactive
